Screens (PubChem)
Only some compounds are listed: those with a hit (about 1% of all), similar ones and a draw of the others.
TAG inh: inhibitors of triacylglycerol accumulation; H9c2 cells, Nile Red lipid (TAG) fluorescence; cells loaded with 200 µM oleic acid; 230,000 tested, 0.66% active; inhibition, % at 12.5 µM;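 active = pattern-corrected inhibition of lipid staining of at least 50% with the nuclear-stain viability signal not falling by more than 50%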;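 note: 0% = DMSO wells and 100% = triacsin C control wells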
Efflux pump inh: blocks antifungal efflux pumps in multiplex yeast assay; S. cerevisiae Candida pump triplex, Nile Red efflux; inhibition, % at 10 µM; 330,000 tested, 0.44% active; AID 485275;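 active = plate passing quality check with inhibition over a set limit, or well fluorescence over plate mean plus 4 SD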;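 note: Nile Red retained in pooled yeast measured as flow cytometry median fluorescence; 0% = buffer negative control and 100% = Enniatin B positive control; higher means more Nile Red kept so more efflux inhibition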
Bfl-1 A1 inh: inhibitors of the anti-apoptotic protein A1, read as caspase activation; MEF A1-2A-BIM cells, Caspase-Glo 3/7 luminescence, 3 h; percent of clofoctol response, vehicle zero; caspase activation, % (no concentration beside the values); 330,000 tested, 0.066% active;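 active = over half of replicate activation scores above 10%, or exactly half above 10 with the replicate mean above 10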
NPR1 activator: GC-A (human) enzyme activation; HEK293 GC-A cells, cGMP TR-FRET, EC30 ANP; 0% at EC30 ANP, 100% saturating ANP; activation, % at 10 µM; 370,000 tested, 0.14% active; AID 1671463; in the data active = activation above about 40%
NPR2 activator: GC-B (human) receptor activation; P20594; HEK293-GC-B cells, CNP EC30, cGMP TR-FRET; 0% at EC30 CNP, 100% saturating CNP; activation, % at 10 µM; 370,000 tested, 0.11% active;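 active = activation at 10 µM reaching about 35% in either raw or pattern-adjusted values, limit read from the data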
HSV augment: increases HSV replication in cells | 220,000 tested, 0.005% active | AID 1956 | HSV replication augmentation in cells, fold increase | maximum fold increase; in the data active = maximum fold increase above about 1.5; tested in PC3 cells
Cmpd fluor yeast: compound fluorescence in yeast efflux pump counter-screen | shares compounds with Efflux pump inh | S. cerevisiae AD/pABC3, flow cytometry | fluorescence ratio to DMSO, % at 10 µM | 1,700 tested, 4% active;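 active = fluorescence ratio to DMSO above its plate's cutoff, the plate mean ratio plus 5 SD, cut at about 210% in these data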;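 note: unstained yeast with no Nile Red so the signal is compound autofluorescence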
Mdr1 pump inh: Candida Mdr1 efflux pump inhibition. S. cerevisiae AD/CaMDR1, Nile Red efflux, flow cytometry. inhibition, % at 10 µM. shares compounds with Efflux pump inh. 1,700 tested, 1% active; in the data active = inhibition above about 26%;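 note: 0% = DMSO vehicle and 100% = reference inhibitor; higher means more Nile Red retained so more efflux inhibition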
CaCdr2 efflux inh: blocks the Candida albicans Cdr2 efflux pump in yeast. shares compounds with Efflux pump inh. S. cerevisiae AD/CaCDR2, Nile Red retention, flow cytometry. Nile Red retention ratio vs DMSO, % at 10 µM. 1,700 tested, 4% active; in the data active = Nile Red retention ratio vs DMSO above about 190%;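 note: higher ratio means more blocking of Cdr2 efflux of the dye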
CaCdr1 efflux inh: blocks the Candida albicans Cdr1 efflux pump in yeast; shares compounds with Efflux pump inh; 1,700 tested, 1% active; AID 588522; inhibition, % at 10 µM; S. cerevisiae AD/CaCDR1, Nile Red efflux, flow cytometry;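 active = inhibition above the screen-wide mean plus twice its standard deviation, cut at about 32% in these data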
* marks the source's active call; other numbers are inactive results; i = inactive; ? = inconclusive; · = not tested or not shown; + = active, no number.

SMILES	TAG inh	Efflux pump inh	Bfl-1 A1 inh	NPR1 activator	NPR2 activator	HSV augment	Cmpd fluor yeast	Mdr1 pump inh	CaCdr2 efflux inh	CaCdr1 efflux inh
COc1ccccc1-c1cc(NC(C)=O)c2ncc(-c3ccc(S(C)(=O)=O)cc3)n2c1	15	·	·	6	9	·	·	·	·	·
O=C(Nc1ccc(F)cc1)OCc1cn(Cc2cccc(C(F)(F)F)c2)nn1	·	·	·	-2	3	·	·	·	·	·
COc1cc(C(=O)NC(=S)Nc2ccc3c(c2)C(=O)N(C)C3=O)cc(OC)c1OC	·	12*	0	1	5	i	108	0	106	0
c1ccc(C(c2ccccc2)c2noc(CN3CCC(c4ccncc4)CC3)n2)cc1	-38	5.2*	1	-6	-3	i	85	0	87	0
O=C(Nc1ccc(F)cc1)OCc1cn(Cc2ccc(F)c(F)c2)nn1	·	·	·	0	-1	·	·	·	·	·
CC(=O)N(C)c1ccc(NC(=S)NC(=O)/C=C/c2ccco2)cc1	·	0.6*	0	5	5	·	106	0	98	0
Cc1cc(/C=C\c2ccc3cc(N(C)C)ccc3[n+]2C)c(C)n1-c1ccccc1	-110	17*	-1	·	·	·	+	38*	270*	20
Cc1ccc2nc(/C(C#N)=C\c3ccc(N4CCOCC4)o3)[nH]c2c1	-145	0.5*	-1	9	3	?	128	0	131	0
COc1ccc(C)cc1NC(=O)C1CC(=O)OC12CCCCC2 (centres undefined)	·	1.3*	0	-1	1	i	100	0	114	0
COC(=O)[C@]12C[C@H](CC(=O)N3CCCCC3)C(=O)N(CCc3ccc(OC)c(OC)c3)C1=C[C@H](C(C)(C)C)O[C@@H]2C	·	·	·	-4	-6	·	·	·	·	·
O=C1Nc2ccccc2/C1=C/c1cnc(-c2ccccc2)[nH]1	-9	0.8*	-2	-6	-11	?	111	0	435*	1
C[C@H]1C2CC(OC(=O)NCc3ccc(Cl)cc3)C(C2)[C@H]2CCCCN21 (some centres undefined)	·	·	·	4	0	·	·	·	·	·
CS(=O)(=O)N1C[C@]2(c3ccccc3)CC1Cc1ccccc12	·	·	·	-11	-8	·	·	·	·	·
O=C1OCCN1C(=O)[C@H]1[C@H](c2ccc(F)cc2)C(c2cccc(Cl)c2)=NN1c1ccccc1	-2	1.4*	·	-9	-9	·	110	0	97	0
O=C(CNC(=O)C1COc2ccccc2O1)N/N=C\c1cccc(O)c1 (centres undefined)	-7	7.6*	0	1	-6	·	89	0	87	0
Cn1cc(Br)c(C(=O)Nc2sc3c(c2C#N)CCC3)n1	10	0	-1	3	-2	i	106	0	112	0
COc1ccc(NC(=O)c2cc(-c3cc(Cl)ccc3C)n[nH]2)cc1OC	-23	·	·	-1	2	·	·	·	·	·
Cn1cc(CN2CCN(c3ncccn3)CC2)c(-c2cccc(Cl)c2)n1	-17	0	-1	-7	-1	i	·	·	·	·
CCN(CC(=O)Nc1c(F)cccc1F)C(=O)/C=C/c1ccc(OCC#N)c(OC)c1	-2	0	0	2	-3	·	·	·	·	·
CN1C[C@@H]2C(c3ccc(Cl)nc3)C3(c4ccc(C#N)cc4)CC2(C3)[C@H]1c1ccccc1 (some centres undefined)	5	0	-1	-7	-8	i	·	·	·	·
COCOCCn1cc(CN2CCS(=O)(=O)N(Cc3ccc(-c4ccc(OC)nc4)cc3)C(C)C2=O)nn1 (centres undefined)	-1	·	·	3	1	·	·	·	·	·
CCCCn1nnnc1C1c2ccccc2OCC(=O)N1Cc1ccc2c(c1)OCO2 (centres undefined)	·	·	·	-2	-4	·	·	·	·	·
